The values below come from PubChem BioAssay (NCI).

Test systems include NCI-H23 lung; NCI-H226 lung; NCI-H322M lung; NCI-H460 lung; HOP-92 NSCLC; NCI-H522 lung; 786-0 renal; COLO 205 colon; DU-145 prostate; K-562 leukemia; MALME-3M melanoma; MDA-MB-231 breast; RXF 393 renal; SF-268 CNS; SF-295 CNS; SF-539 CNS; UACC-257 melanoma; M14 melanoma; HOP-62 NSCLC; A549/ATCC NSCLC.
Holding throughout (test): NCI-60 one-dose screen, 48 h (100 = growth as untreated, 0 = no growth, -100 = all killed)
Holding throughout (settings): 10 µM unless noted

Values joined by “and” are separate entries in the source; they are usually repeats but may differ in a detail not shown here. Equal entries are not always repeated. This is part of a sample that, as a whole, favours compounds with a hit. Of some 83,000 tested, about 20% had one in any assay.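 48-hour exposure, single concentration, 96-well plates; percent growth endpoint where 0 means no net growth. Active: below 10.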 A number with no mark means an inactive call. Active and inactive are the calls of the source.

As to `N#C/C(=C1C=C/C(=N/O)C(Br)=C/1)c1ccccc1`, the growth with NCI-H23 lung was 78.3%; in the assay with NCI-H226 lung it was 32%; in the assay with NCI-H322M lung, 42.4%; in the assay on NCI-H460 lung, 8.25% (active); in the assay with HOP-92 NSCLC it was -6.62% (active); with NCI-H522 lung it was -43.3% (active). The growth in the assay with 786-0 renal is 20%; in the assay with COLO 205 colon it was 83.2%; with DU-145 prostate, -13.1% (active); with K-562 leukemia it was 9.55% (active); with MALME-3M melanoma it was 67.4%; in the assay with MDA-MB-231 breast it was 28.1%. In addition, the growth in the assay with RXF 393 renal is 17%; with SF-268 CNS, 18.8%; with SF-295 CNS, -8.83% (active); in the assay with SF-539 CNS, -26% (active); in the assay on UACC-257 melanoma, 44.1%; in the assay with M14 melanoma, 31.9%.

On to `CC12CCC(CC1)C(C)(C)O2`, for which the growth was 104% with NCI-H226 lung; 101% in the assay with NCI-H322M lung; 110% in the assay on HOP-62 NSCLC; 118% in the assay with NCI-H460 lung; 105% in the assay on HOP-92 NSCLC; 95% with NCI-H522 lung. For the same compound, the growth in the assay on A549/ATCC NSCLC was 102%; with 786-0 renal, 94.5%; in the assay on COLO 205 colon it was 110%; with DU-145 prostate, 110%; in the assay with MALME-3M melanoma, 101%; in the assay on MDA-MB-231 breast, 100%. Moreover, the growth in the assay on RXF 393 renal was 117%; with SF-268 CNS, 119%; in the assay with SF-295 CNS, 91%; in the assay on SF-539 CNS it was 103%; in the assay on UACC-257 melanoma, 108%; in the assay on M14 melanoma, 99.7%.

Consider `CCN(CC)C(=O)c1cccnc1`, for which the growth was 110% with NCI-H226 lung; 123% in the assay on NCI-H322M lung; 111% with NCI-H460 lung; 117% in the assay with HOP-92 NSCLC; 98.9% in the assay with NCI-H522 lung; 102% in the assay with A549/ATCC NSCLC. The growth is 99.4% in the assay with 786-0 renal; 115% in the assay on COLO 205 colon; 119% in the assay on DU-145 prostate; 104% in the assay on MALME-3M melanoma; 106% with MDA-MB-231 breast; 123% in the assay on RXF 393 renal. For the same compound, the growth in the assay with SF-268 CNS was 108%; in the assay with SF-295 CNS, 99.8%; in the assay with SF-539 CNS, 99.8%; in the assay with UACC-257 melanoma, 101%; in the assay with M14 melanoma, 103%.

On to `CCOC(=O)C(C(=O)OCC)C(c1ccccc1)N1CCN(c2ccccc2)CC1` (stereo unspecified), for which the growth is 112% and 96.9% in the assay on NCI-H226 lung; 93.3% and 107% with NCI-H322M lung; 116% and 105% with HOP-62 NSCLC; 116% and 109% with NCI-H460 lung; 98.1% and 86.6% in the assay with HOP-92 NSCLC; 89.7% and 88% in the assay with NCI-H522 lung. Besides, the growth in the assay with A549/ATCC NSCLC was 99.3% and 83.2%; with 786-0 renal, 104% and 102%; in the assay with COLO 205 colon, 114% and 124%; in the assay with DU-145 prostate, 127% and 109%; in the assay with K-562 leukemia, 120% and 93.5%; in the assay on MALME-3M melanoma, 92.2%. The growth is 109% and 125% in the assay with MDA-MB-231 breast; 102% and 97.6% in the assay on RXF 393 renal; 110% and 100% in the assay with SF-268 CNS; 108% and 105% with SF-295 CNS; 111% and 118% in the assay with SF-539 CNS; 98.6% and 100% with UACC-257 melanoma. The growth in the assay with M14 melanoma was 102% and 103%.

In the case of `CN(C)CCCN1c2ccccc2Sc2ccc(Cl)cc21`, the growth is 106% and 97.5% and 92.1% in the assay with NCI-H226 lung; 77.4% and 105% and 71% with NCI-H322M lung; 77.1% and 107% and 95.2% with HOP-62 NSCLC; 101% and 105% and 100% in the assay with NCI-H460 lung; 47.1% and 99.2% in the assay with HOP-92 NSCLC; 72.3% and 97.6% in the assay with NCI-H522 lung. For the same compound, the growth is 103% and 94.4% in the assay with A549/ATCC NSCLC; 68% and 106% and 81.9% in the assay with 786-0 renal; 50.5% and 102% and 67.9% in the assay on COLO 205 colon; 101% and 113% and 111% in the assay on DU-145 prostate; 51.6% and 120% and 58.2% in the assay with K-562 leukemia; 90.2% and 111% and 76.7% in the assay on MALME-3M melanoma. The growth in the assay with MDA-MB-231 breast was 67.7% and 108% and 72.3%; with RXF 393 renal, 52% and 84.6% and 82%; with SF-268 CNS, 83% and 104% and 83.6%; with SF-295 CNS it was 95.3% and 160% and 81%; in the assay on SF-539 CNS it was 90.5% and 98.8% and 88.8%; with UACC-257 melanoma, 78% and 106% and 115%. Moreover, the growth in the assay on M14 melanoma was 31% and 102% and 81%.
